These results are taken from PubChem BioAssay AID1578 (Sanford-Burnham Center for Chemical Genomics, 2009).

Structures are written as SMILES. Screen size: about 290,000 compounds; about 3,000 (1%) were called active. Cut-off read from the data, not from the text of the source: active = inhibition mostly above about 36% (no sharp cut-off); inactive = mostly below about 34%. For the sample, actives were picked, then their nearest neighbours and some compounds at random.

The test can be described thus: inhibition of NOD1-driven NF-kB reporter – cell-based, luminescence, uHTS, primary screen (AID 1578).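 Note: HEK-293T reporter cells stimulated with the NOD1 agonist gamma-tri-DAP.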 Conditions: NOD1-driven NF-kB luciferase reporter cells, at 4 µM, hits give high values.
As to `CCOC(=O)C(=Cc1ccc(F)cc1)C(=O)OCC`, the inhibition was 31.2% (inactive). The value for `NNC(=O)Cn1c(-c2ccccn2)nc2ccccc21` was -10.4% (inactive); that for `COc1cccc(OCC(O)CNC(C)c2ccccc2)c1` (configuration not stated) was -39.9% (inactive); that for `COc1ccc(OC)c(NC(=O)COC(=O)/C=C/c2c(C)nn(C3CCS(=O)(=O)C3)c2Cl)c1` (configuration not stated) was -5% (inactive). The value for `O=c1[nH]ncc2c3ccccc3n(Cc3ccc(F)cc3)c12` was -2.2% (inactive).

Consider `COc1ccccc1N1CCN(CC(O)c2ccc3cc[nH]c3c2)CC1` (configuration not stated), for which the inhibition is -10.9% (inactive). The value for `O=C(CN1C(=O)/C(=C/c2ccccc2F)Sc2ccccc21)NCC1CCCO1` (configuration not stated) was 9.1% (inactive); that for `Cc1ccc(NS(=O)(=O)c2c(C)[nH]c(C)c2C(=O)N2CCCCC2)cc1F` was -24.4% (inactive). With `CCOc1ccc(S(=O)(=O)N2CCCC(C(=O)N3CCN(CC)CC3)C2)cc1Cl` (configuration not stated), the inhibition was -13.6% (inactive). Take `O=C(N/N=C/c1ccccn1)c1ccc(N/N=C/c2ccccn2)cc1`: the inhibition is -58.4% (inactive). Turning to `N#CC(=C1N=c2ccccc2=N1)c1c(O)[nH]c2ccccc12`, the inhibition is 20% (inactive). The value for `O=C(CCl)c1ccc2c(c1)CCN2C(=O)C1CCCCC1` was 13% (inactive). For the molecule `O=C(Nc1ccc(Br)cc1)c1cccc(S(=O)(=O)Nc2cnc3ccccc3c2)c1`, the inhibition was 48.2% (inactive). In the case of `O=C(C1=NNCC1c1ccc(Cl)cc1)C1CO1` (configuration not stated), the inhibition was 88.4% (active). The value for `COC(=O)c1c(NC(=O)COC(=O)CNC(=O)c2ccco2)sc(C)c1C` was -14.8% (inactive); that for `COc1cc([N+](=O)[O-])ccc1NC(=S)NNC(=O)c1ccc2c(c1)OCO2` was 15.2% (inactive); that for `Cc1ccc(S(=O)(=O)N(C)c2cc(S(=O)(=O)N3CCOCC3)c(C)cc2C)cc1` was -26.1% (inactive). For `[O-][n+]1cccc2c(Br)cc(Br)c(O)c21` the value was 86% (active); for `CCOC(=O)c1cnc(SCC(=O)Nc2ccc(N3CCOCC3)cc2)nc1N`, -15% (inactive); for `Cc1ccc(S(=O)(=O)NC(C)C(=O)Nc2ccc3c(c2)OCO3)cc1` (configuration not stated), -7.4% (inactive). The value for `NC(=O)/C(=C\c1ccccc1)NC(=O)/C=C/c1ccccc1` was -19% (inactive).

On to `Nc1nc(-c2ccc(F)cc2)cc(C(F)(F)F)n1`, for which the inhibition was 9.6% (inactive). The value for `O=C(/C=C/c1ccccc1Cl)NCCc1ccc(F)cc1` was -61.3% (inactive). For `O=C(Nc1cccc([N+](=O)[O-])c1)c1cc2ccccc2cc1O` the value was 17.3% (inactive). The value for `Cc1ccnc(NC(=O)c2ccc(Cl)cc2Cl)n1` was 14.3% (inactive); that for `CCOc1ccccc1C(=O)N/N=C/c1ccoc1` was -17.7% (inactive).

Consider `CCOc1ccc2nc(Cl)c(/C=C/C(=O)c3ccco3)cc2c1`, for which the inhibition was 69.3% (active). The value for `CCOC(=O)C1=C(SCC)c2cc3c(n2C1=O)CCCC3` was -36.8% (inactive). For `CCOC(=O)c1ccc(N/N=C/c2cc(Br)cc([N+](=O)[O-])c2O)cc1` the value was 97.2% (active); for `COc1cc(Br)c(/C=C/c2ccc3cccc(O)c3n2)cc1OC`, 11.8% (inactive). For `Cc1cccc(N2CCN(C(=O)NC3CCCCC3)CC2)c1C` the value was -19.6% (inactive). In the case of `C(=N\Nc1ccccn1)/c1ccc2c(c1)OCCO2`, the inhibition is -30.1% (inactive). The value for `Oc1ccc2oc3c(c2c1/C=N/n1cnnc1)CCCC3` was 59.5% (active); that for `C[n+]1cn(/N=C/c2ccccc2)c2ccccc21` was 75.1% (active); that for `O=C(CC1S/C(=N/N=C/c2cccnc2)NC1=O)Nc1ccccc1` (configuration not stated) was -13.1% (inactive). Turning to `O=C1CCCCC1Sc1nnc(-c2ccc3c(c2)OCO3)o1` (configuration not stated), the inhibition was 87.4% (active).

Turning to `OCCNc1ncnc2ccc(Br)cc12`, the inhibition was 46.1% (inactive). Turning to `CC12CN3CC(C)(CN(C1)C3c1ccc(F)cc1)C2` (configuration not stated), the inhibition was -30.5% (inactive). The value for `O=C(NC1CCCCCCC1)c1cc(COc2ccc3ncccc3c2)on1` was 44.4% (active); that for `Cc1ccc(CSC2=NCCN2C(=O)C(C)Oc2ccccc2)cc1` (configuration not stated) was -38.3% (inactive). The value for `CC(=O)c1sc(N/N=C\c2cccc(Br)c2)nc1C` was 3.9% (inactive). Regarding `O=C(COc1ccc(Cl)cc1)N1CCN(C(=O)c2ccccc2F)CC1`, the inhibition is 27.3% (inactive). The value for `COc1ccc(OCc2cc(C(=O)N(C)Cc3nnc(C)o3)no2)c(Cl)c1` was -5.8% (inactive); that for `Cc1ccc(C(C)C)c(OCCNC(=O)c2cncc(Br)c2)c1` was 16.6% (inactive); that for `O=S(=O)(c1cccs1)N1CCN(S(=O)(=O)c2cccs2)CC1` was -16.1% (inactive). As to `CC(Sc1nc(-c2ccccc2)cc(C(F)(F)F)n1)C(=O)N1CCCC1` (configuration not stated), the inhibition was -30.7% (inactive). `O=C(NCc1nc(-c2ccc(C(F)(F)F)cc2)no1)Nc1ccc(F)cc1F`: the inhibition is 3.8% (inactive). Regarding `NC(=O)CSc1nc2ccccc2c(=O)n1Cc1ccccc1`, the inhibition was -16% (inactive). The value for `O=C(c1ccc(F)cc1)N1CCN(c2ccc([N+](=O)[O-])c(N3CCOCC3)c2)CC1` was -17.8% (inactive); that for `C=CCOc1c(Br)cc(/C=C2\SC(=Nc3ccccc3)NC2=O)cc1OC` was -29.6% (inactive); that for `CC(=O)c1ccc(N2CCN(C(=O)C(=O)c3cn(CC(=O)N4CCCCCC4)c4ccccc34)CC2)cc1` was -25.9% (inactive). The value for `C=CCc1cccc(/C=N/NC(=O)C(=O)Nc2ccc(C)cc2)c1O` was -24.6% (inactive).

For `O=c1c2ccccc2cnn1CCOc1cccc(Br)c1`, the inhibition is -51.9% (inactive). For `Cc1cccc(OCc2nnc(SCc3nc4ccccc4c(=O)[nH]3)o2)c1` the value was -16.2% (inactive).

For the molecule `CC(=O)c1cccc(NC(=O)Nc2ccc(C(=O)N3CCOCC3)cc2)c1`, the inhibition is 5.9% (inactive). With `CSC1=C(C#N)C(=O)NC(c2ccccc2O)S1` (configuration not stated), the inhibition is -3.8% (inactive).

Take `N#CC(c1ccc(Cl)cc1)c1ccc2c(C(F)(F)F)cc(C(F)(F)F)nc2n1` (configuration not stated): the inhibition was 39.5% (inactive). As to `CC1CCCC(C)N1C(=O)CSc1nc2c(c(=O)n(C)c(=O)n2C)n1C` (configuration not stated), the inhibition was -1% (inactive).

For `COc1ccc(-c2cc(C)no2)cc1S(=O)(=O)NCCCN1CCN(c2ccccc2)CC1`, the inhibition was -7.4% (inactive). For `O=c1nc(SCc2cccc(C(F)(F)F)c2)nc2ccccn12` the value was -17.7% (inactive); for `O=C(/C=C/c1cccc(OCc2ccccc2)c1)c1cccnc1`, 36.4% (inactive); for `Cc1c(C)[n+](=O)c2c(n1[O-])C(Br)CCC2Br` (configuration not stated), -7.3% (inactive). For `Cc1nn2c3ccccc3n(CC(=O)c3cccs3)c2nc1=O`, the inhibition was 19.3% (inactive).

As to `CCn1c(SCC(=O)Nc2nc(-c3ccc(C)cc3)cs2)nnc1-c1ccccc1`, the inhibition was 31% (inactive). Take `O=C(OCCN=C1NS(=O)(=O)c2ccccc21)c1ccccc1F`: the inhibition was 31.5% (inactive). For `CC1CCCC(C)N1C(=O)c1cc(-c2cccs2)on1` (configuration not stated), the inhibition is -28.6% (inactive). Regarding `O=C(CN1C(=O)CC(c2ccccc2)Sc2ccccc21)NCC1CCCO1` (configuration not stated), the inhibition was -33.1% (inactive).

As to `CCOC(=O)c1ccc(NC(=S)NCCc2ccc(F)cc2)cc1`, the inhibition is 72.6% (active).

Turning to `Fc1ccc(CNCC2CCCO2)cc1` (configuration not stated), the inhibition is 2.2% (inactive). The value for `Cc1ccc2c(Cl)c(C(=O)Nc3cc(C)on3)sc2c1` was -79.3% (inactive). For the molecule `CCNC(=O)Cc1c(OC)ccc2cc(Br)ccc12`, the inhibition is -58.1% (inactive).

Regarding `Cc1cc(Cl)ccc1OC(C)C(=O)Nc1ccc(C(=O)Nc2ccccc2C(=O)O)cc1` (configuration not stated), the inhibition was 82.7% (active).

As to `O=c1cc(NS(=O)(=O)c2ccccc2)nc(SCc2c(Cl)cccc2Cl)[nH]1`, the inhibition is 102% (active). The value for `CCOc1ccc(CN(C)C(=O)c2ccc3ccccc3n2)cc1` was -22.9% (inactive). For `Cc1ccc(CS(=O)(=O)CCC(=O)NCCCN2CCCC2)cc1` the value was -5.9% (inactive); for `CN(C)c1ccc(/C=C2/SC(=O)N(CCN=C3NS(=O)(=O)c4ccccc43)C2=O)cc1`, -8.3% (inactive).

`CCN1CCN(Cc2ccc(NC(=O)c3ccc(C)c(NC(=O)c4nccn4C)c3)cc2C(F)(F)F)CC1`: the inhibition is 7.7% (inactive).

Take `Cc1noc(C)c1C(=O)N1CCCC(N2CCN(c3cccc(C(F)(F)F)c3)CC2)C1` (configuration not stated): the inhibition was -31.8% (inactive).

With `O=C(COC(=O)c1ccccc1Br)NCc1ccccc1`, the inhibition was -32% (inactive). As for `Cc1ccc(-c2nc(CS(=O)CC(=O)NC(C)CCc3ccccc3)c(C)o2)cc1` (configuration not stated), the inhibition was 41.4% (active). For `O=c1[nH][nH]c(C(F)(F)F)c1C=NCc1cccc(Cl)c1` the value was -0.4% (inactive). The value for `NC(=Nc1ccc(Cl)cc1)c1ccccc1` was -49% (inactive); that for `CCCN(CCC)C(=S)NC(=O)c1ccc(-c2ccccc2)cc1` was 52.6% (active); that for `OCCN1CCN(c2ncnc3ccc(Br)cc23)CC1` was 66.7% (active). For `Cn1c(SCC(=O)c2ccc(F)cc2)nnc1-c1ccccc1N` the value was -7.5% (inactive); for `O=C(O)c1cc(C(F)(F)F)nc2c(C(F)(F)F)cccc12`, -18.1% (inactive).

As for `Cn1cccc1C(NC(=O)c1ccccc1)C(Cl)(Cl)Cl` (configuration not stated), the inhibition was -0.5% (inactive). The value for `COC(=O)C1C(=O)c2c(n[nH]c2C)CC1(C)C` (configuration not stated) was -14.2% (inactive); that for `Oc1c(Br)cc(Br)cc1/C=N/NC(=S)N[C@H]1CC2C=CC1C2` (some centres not stated) was 47.8% (active). As to `CN1CCCC1=Nc1c2c(nc3ccccc13)N(C)CC2`, the inhibition is -12.3% (inactive). For `CC(C)[C@@H](N)C(=O)N/N=C/c1ccc2ncccc2c1` the value was -2% (inactive). The value for `COc1ccc(-c2ccc(/C=C3\C(=O)N(c4ccccc4)N=C3c3ccccc3)o2)c([N+](=O)[O-])c1` was 10.5% (inactive). In the case of `COc1cccc(CNC(C)(C)CO)c1OCc1ccc(Cl)cc1`, the inhibition was -33% (inactive). For `Nc1nc(-c2ccccc2)c(C(=O)Nc2ccccc2)s1` the value was -28.9% (inactive); for `CCc1ccc(C2CC(=O)Nc3c2c(=O)nc2c(C)cccn32)cc1` (configuration not stated), -32.6% (inactive). For `COCCn1c(C)cc(C(=O)CSc2nc(C)c(C)c(C)n2)c1C` the value was -5.4% (inactive). The value for `CCCC(=O)C1=C(O)C(C(=O)OC)C(C)(C)CC1=Nc1cccc([N+](=O)[O-])c1` (configuration not stated) was -12.8% (inactive).
